Values joined by “and” are separate entries in the source; they are usually repeats but may differ in a detail not shown here. Identical values can stand only once. Inconclusive results are not listed. Active and inactive are the calls of the source. The call rests on the fitted dose curve; in most records, active means well fitted curve in the direction sought with a large enough effect; inconclusive means small, poorly fitted or top-dose-only effect, or another doubt; inactive means no such curve, though single readings can be large; an effect the other way counts as inactive or inconclusive.
Legend:
[1] = test system: MCC-26; experiment: qHTS assay to identify novel small-molecules to repurpose for Merkel cell carcinoma treatment (AID 1296009); settings: MCC and control cell lines, CellTiter-Glo viability, 72 h; series mostly up to 46 µM; further: nearly all actives have a fitted effect of over 60% in size
In short: (§1)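 Luminescence from CellTiter-Glo, read 10 min after addition at room temperature, reported viability following a 72 hr, 37 degree celsius treatment with NPC or MIPE compounds in titration; values normalized to plate controls.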

[2] = test system: MKL-2; experiment: as above; settings: MCC and control cell lines, CellTiter-Glo viability, 72 h; series mostly up to 46 µM
In short: as §1

[3] = test system: UISO; experiment: as above; settings: MCC and control cell lines, CellTiter-Glo viability, 72 h; series mostly up to 46 µM
In short: as §1

[4] = test system: WaGa; experiment: as above; settings: MCC and control cell lines, CellTiter-Glo viability, 72 h; series mostly up to 46 µM
In short: as §1

[5] = test system: C33A; experiment: Primary qHTS to identify gynecologic anti-cancer compounds using libraries of approved drugs and bioactive compounds (AID 1345084); settings: Gynecologic cancer cell panel viability, ATPlite luminescence, 48 h; series mostly up to 57.5 µM; further: nearly all actives have a fitted effect of over 55% in size; further: potency means the concentration at half of the fitted maximal effect
In short: (§2)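 Cells, 1,000 per well, were allowed to settle for 16 h at 37 C before compound addition. Five concentrations were tested for 48 h, and viability was read by ATPlite luminescence after 15 min at room temperature.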

[6] = test system: CAOV3; experiment: as above; settings: Gynecologic cancer cell panel viability, ATPlite luminescence, 48 h; series mostly up to 57.5 µM
In short: as §2

[7] = test system: CASKI; experiment: as above; settings: Gynecologic cancer cell panel viability, ATPlite luminescence, 48 h; series mostly up to 57.5 µM
In short: as §2

[8] = test system: Es-2; experiment: as above; settings: Gynecologic cancer cell panel viability, ATPlite luminescence, 48 h; series mostly up to 57.5 µM
In short: as §2

[9] = test system: HeLa; experiment: as above; settings: Gynecologic cancer cell panel viability, ATPlite luminescence, 48 h; series mostly up to 57.5 µM
In short: as §2

[10] = test system: Hek293T; experiment: as above; settings: Gynecologic cancer cell panel viability, ATPlite luminescence, 48 h, control line for the selectivity index; series mostly up to 57.5 µM
In short: as §2

[11] = test system: JEG-3; experiment: as above; settings: Gynecologic cancer cell panel viability, ATPlite luminescence, 48 h; series mostly up to 57.5 µM
In short: as §2

[12] = test system: OV90; experiment: as above; settings: Gynecologic cancer cell panel viability, ATPlite luminescence, 48 h; series mostly up to 57.5 µM
In short: as §2

[13] = test system: PA-1; experiment: as above; settings: Gynecologic cancer cell panel viability, ATPlite luminescence, 48 h; series mostly up to 57.5 µM
In short: as §2

[14] = test system: SKOV3; experiment: as above; settings: Gynecologic cancer cell panel viability, ATPlite luminescence, 48 h; series mostly up to 57.5 µM
In short: as §2

[15] = test system: Tov-21-G; experiment: as above; settings: Gynecologic cancer cell panel viability, ATPlite luminescence, 48 h; series mostly up to 57.5 µM
In short: as §2

[16] = test system: Tov112D; experiment: as above; settings: Gynecologic cancer cell panel viability, ATPlite luminescence, 48 h; series mostly up to 57.5 µM
In short: as §2

[17] = Drug repurposing screens with cells derived from glioblastoma tumor samples (AID 1345199); settings: GBM patient neurospheres viability, ATP luminescence, 48 h; further: nearly all actives have a fitted effect of over 40% in size; further: potency means the concentration at half of the fitted maximal effect
In short: (§3)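 Primary testing used CD133+ neurospheres from four GBM patients, seven concentrations, 48 h exposure and ATP-based viability; confirmation added three slower-growing patient lines.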

[18] = test system: astro; experiment: as above; settings: viability, ATP luminescence, 48 h; series mostly up to 45.9 µM
In short: as §3

[19] = test system: MKL-1; experiment: qHTS assay to identify novel small-molecules to repurpose for Merkel cell carcinoma treatment (AID 1296009); settings: MCC and control cell lines, CellTiter-Glo viability, 72 h; series mostly up to 46 µM; further: nearly all actives have a fitted effect of over 60% in size
In short: as §1

[20] = test system: NIH3T3; experiment: as above; settings: MCC and control cell lines, CellTiter-Glo viability, 72 h; at 44.8 µM (top of the series) unless noted
In short: as §1

[21] = at 45.9 µM (top of the series), tumour line B
[22] = at 45.9 µM (top of the series), tumour line D
[23] = at 46 µM (top of the series), tumour line A
[24] = at 46.1 µM (top of the series), tumour line C
On the % scale 0 is the no-effect control and ±100 the full control effect.

Cc1ccc(=O)n(-c2ccccc2)c1
inactive: Potency [1] | Potency [2] | Potency [3] | Potency [4] | Potency [5] | Potency [6] | Potency [7] | Potency [8] | Potency [9] | Potency [10] | Potency [11] | Potency [12] | Potency [13] | Potency [14] | Potency [15] | Potency [16] | activity, negative = cell killing [17, 21] -7.87% | activity, negative = cell killing [17, 22] 11.3% | activity, negative = cell killing [17, 23] -13.3% | activity, negative = cell killing [17, 24] -7.43% | Potency [18]

C[C@]12CC[C@@H]3c4ccc(O)cc4C[C@@H](CCCCCCCCCS(=O)CCCC(F)(F)C(F)(F)F)[C@H]3[C@@H]1CC[C@@H]2O (stereo not given in full)
active: Potency ([17]; tumour line A) 4.47 µM
inactive: Potency [1] | Potency [19] | Potency [4] | Potency [5] | Potency [6] | Potency [7] | Potency [8] | Potency [10] | Potency [11] | Potency [12] | Potency [13] | Potency [14] | Potency [15] | Potency [16] | activity, negative = cell killing [17, 21] 11.9% | activity, negative = cell killing [17, 22] -8.98% | activity, negative = cell killing [17, 24] 16.6% | Potency [18]

CN/C(=C\[N+](=O)[O-])NCCSCc1ccc(CN(C)C)o1
active: Potency [12] 14.1 µM
inactive: Potency [1] | Potency [2] | Potency [3] | Potency [4] | Potency [5] | Potency [6] | Potency [7] | Potency [8] | Potency [9] | Potency [10] | Potency [11] | Potency [13] | Potency [16] | activity, negative = cell killing [17, 24] -1.34% | Potency [18]

N[C@@H](COP(=O)(O)O)C(=O)O
inactive: Potency [1] | Potency [2] | Potency [3] | Potency [4] | Potency [5] | Potency [6] | Potency [7] | Potency [8] | Potency [10] | Potency [11] | Potency [12] | Potency [13] | Potency [14] | Potency [15] | Potency [16] | activity, negative = cell killing [17, 21] -4.31% | activity, negative = cell killing [17, 22] -5.04% | activity, negative = cell killing [17, 24] -9.92%

CN(C)CCN(Cc1cccs1)c1ccccn1
inactive: Potency [1] | Potency [2] | Potency [3] | Potency [4] | Potency [5] | Potency [6] | Potency [7] | Potency [8] | Potency [9] | Potency [10] | Potency [11] | Potency [12] | Potency [13] | Potency [14] | Potency [15] | Potency [16] | activity, negative = cell killing [17, 21] -18% | Potency [18]
active: Potency ([17]; tumour line A) 8.91 µM

COCCc1ccc(OCC(O)CNC(C)C)cc1 (stereo not given)
inactive: Potency [1] | Potency [2] | outcome [20] | Potency [3] | Potency [4] | Potency [5] | Potency [6] | Potency [7] | Potency [8] | Potency [9] | Potency [10] | Potency [11] | Potency [12] | Potency [13] | Potency [14] | Potency [15] | Potency [16] | activity, negative = cell killing [17, 21] -10.1% and -7.19% and -6.43% | activity, negative = cell killing [17, 22] 1.85% and 20.6% and -26.1% | activity, negative = cell killing [17, 23] -33.9% | activity, negative = cell killing [17, 24] -0.129% and -0.523%

CCN(CC)CCCN(c1ccccc1)C1Cc2ccccc2C1
inactive: Potency [1] | Potency [19] | Potency [3] | Potency [7] | Potency [8] | Potency [11] | Potency [13] | Potency [15] | Potency [16]

c1ccc2c(c1)CCCC2C1=NCCN1 (stereo not given)
inactive: Potency [1] | Potency [2] | outcome [20] | Potency [3] | Potency [4] | Potency [5] | Potency [6] | Potency [7] | Potency [8] | Potency [9] | Potency [10] | Potency [11] | Potency [12] | Potency [13] | Potency [15] | Potency [16] | activity, negative = cell killing [17, 21] 0.679% | activity, negative = cell killing [17, 22] 3.62% | activity, negative = cell killing [17, 24] -14.8%

COc1cc(C(=O)OCCCN2CCCN(CCCOC(=O)c3cc(OC)c(OC)c(OC)c3)CC2)cc(OC)c1OC
inactive: Potency [1] | Potency [19] | Potency [3] | Potency [5] | Potency [10] | Potency [11] | Potency [13] | Potency [14] | Potency [16] | activity, negative = cell killing [17, 24] -7.95%
active: Potency ([17]; tumour line A) 3.98 µM | Potency ([17]; tumour line D) 22.4 µM

NS(=O)(=O)c1cc2c(cc1Cl)NC(C1CC3C=CC1C3)NS2(=O)=O (stereo not given)
inactive: Potency [1] | Potency [2] | Potency [3] | Potency [4] | Potency [5] | Potency [6] | Potency [7] | Potency [8] | Potency [10] | Potency [11] | Potency [12] | Potency [13] | Potency [14] | Potency [15] | Potency [16] | activity, negative = cell killing [17, 21] 0.786% | activity, negative = cell killing [17, 22] 7.03% | activity, negative = cell killing [17, 23] -11.5% | activity, negative = cell killing [17, 24] -5.22% | Potency [18]

CC(=O)Nc1nnc(S(N)(=O)=O)s1
inactive: Potency [1] | Potency [2] | outcome [20] | Potency [3] | Potency [4] | Potency [5] | Potency [6] | Potency [7] | Potency [8] | Potency [9] | Potency [10] | Potency [11] | Potency [12] | Potency [13] | Potency [15] | Potency [16] | activity, negative = cell killing [17, 21] -5.69% | activity, negative = cell killing [17, 22] 0.278% | activity, negative = cell killing [17, 23] 1.18% | activity, negative = cell killing [17, 24] -27.5% | Potency [18]

Reference: PubChem BioAssay (NCATS)
